CYP2C19 inhib – blocks human cytochrome P450 2C19; CYP2C19 Supersomes, luciferin-H EGE luminescence, 30 min; inhibition, % at 5 µM; hit rate 21% among 96,000; AID 778;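 active = CYP2C19 inhibition above a set limit at 5 µM in the primary screen, cut at about 50% in these data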;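 note: plate controls were negative control wells for no effect and 2.5 mM tranylcypromine positive control for full effect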
Target sequence (P33261 whole entry, looked up): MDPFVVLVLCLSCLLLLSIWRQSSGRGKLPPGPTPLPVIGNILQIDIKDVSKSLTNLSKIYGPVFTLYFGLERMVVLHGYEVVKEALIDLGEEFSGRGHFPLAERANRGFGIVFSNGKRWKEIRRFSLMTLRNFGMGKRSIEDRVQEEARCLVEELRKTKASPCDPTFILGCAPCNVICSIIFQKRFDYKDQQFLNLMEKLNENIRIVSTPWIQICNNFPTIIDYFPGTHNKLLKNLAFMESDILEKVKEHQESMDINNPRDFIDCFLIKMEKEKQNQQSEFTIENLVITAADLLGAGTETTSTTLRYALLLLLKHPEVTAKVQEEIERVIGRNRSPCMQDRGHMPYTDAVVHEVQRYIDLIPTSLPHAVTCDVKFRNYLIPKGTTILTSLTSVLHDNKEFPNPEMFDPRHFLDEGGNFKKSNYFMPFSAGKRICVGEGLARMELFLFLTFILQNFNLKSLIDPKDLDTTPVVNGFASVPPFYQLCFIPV
CYP2C19 activ – activators of human cytochrome P450 2C19. 96,000 tested, under 10 active. activation factor at 5 µM. recombinant CYP2C19, luciferin-H EGE luminescence; stronger effect = higher value; 0 = fully inhibited enzyme, 1 = untreated enzyme. P33261. AID 1025;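 active = activation factor of at least 2 at 5 µM in the primary screen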;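 note: 0 = wells with 2.5 mM tranylcypromine and 1 = vehicle-only wells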
Cav32 inh – blocks human Cav3.2 T-type calcium channel. O95180. Cav3.2-expressing cells, Fluo-4 calcium fluorescence FDSS; stronger effect = lower value. B-score at 10 µM. hit rate 4% among 100,000. AID 449739;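 active = single-dose well whose peak fluorescence ratio is a statistical outlier from its plate by either plate-standardised score or position-corrected B-score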
CYP2C9 act – activators of human CYP2C9. AID 1024. recombinant CYP2C9, luciferin-H conversion, luminescence; stronger effect = higher value; factor 1 = untreated enzyme, 0 = blocked. activation factor at 5 µM. hit rate 1.4% among 96,000. P11712;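 active = activation factor of 2 or more for CYP2C9 at a 5 µM dose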;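 note: 0 = sulfaphenazole-blocked wells and 1 = vehicle-only wells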
CYP2C9 inh – human CYP2C9 inhibition; AID 777; inhibition, % at 5 µM; hit rate 20% among 96,000; CYP2C9 Supersomes, luciferin-H conversion, luminescence;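 active = blocking of liver enzyme CYP2C9 beyond about 50% at 5 µM, limit read from the data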
* = called active by the depositor; · = not tested or not shown. Most compounds without a hit are left out; they make up all but 27% or so of the library.

SMILES	CYP2C19 inhib	CYP2C19 activ	Cav32 inh	CYP2C9 act	CYP2C9 inh
Cn1c(SCC(=O)c2ccccc2)nnc1-c1cccc(N)c1	95*	0.1	0.57	0.7	31
Cc1nc(SCN2C(=O)c3ccccc3C2=O)n[nH]1	·	·	-0.13	·	·
CC(C)CC1C(C#N)=C(N)Oc2n[nH]c(-c3cccs3)c21 (stereo not drawn)	67*	0.3	0.8	0.8	22
Cc1ccc(-c2noc(CSc3nnc(Cc4ccccc4)n3-c3cccc(C)c3)n2)cc1	82*	0.2	-3.3	0.5	45
Nc1nnc(SCC(=O)NCc2ccc3c(c2)OCO3)s1	47	0.5	-0.0076	0.9	10
O=C(c1cccc(-n2cnnn2)c1)N1CCOCC1	-13	1.1	0.093	1.2	-16
CS(=O)(=O)N(CC(=O)N1CCN(c2ccccc2)CC1)c1cc(C(F)(F)F)ccc1Cl	26	0.7	-4.3*	2.1*	-112
COc1ccc(Cl)cc1NC(=O)c1cccnc1	-6	1.1	-0.62	2.6*	-157
CCSc1nnc(-c2cccnc2)n1-c1ccc(C)c(Cl)c1	15	0.9	2.1	0.9	8
Cc1cc(NC(=O)CSc2nc3ccccc3c(=O)n2-c2ccccc2)no1	9	0.9	0.21	0.7	30
NS(=O)(=O)c1ccc(NCc2cc(Cl)ccc2OCc2ccccc2F)cc1	7	0.9	0.91	0.7	28
Cc1ccc(CC2CC(=O)N(c3ccncc3)C2=O)cc1 (stereo not drawn)	94*	0.1	0.26	0.4	57*
Cc1noc(/C=C/N(C)C)c1S(=O)(=O)N1CCCC(C(=O)NCc2ccc(F)cc2)C1 (stereo not drawn)	46	0.5	·	0.3	73*
Cc1cc(NC(=O)c2ccccc2F)n(-c2nc3ccccc3[nH]2)n1	24	0.8	-0.19	0.7	28
N#CC1(Cc2ccccc2)c2ccccc2C=CN1C(=O)c1ccccc1 (stereo not drawn)	93*	0.1	-1.9	0.3	72*
Cc1cccc2cc(CN(Cc3ccco3)C(=O)Nc3cccc(C#N)c3)c(Cl)nc12	62*	0.4	-4.5*	0.1	95*
COc1ccc(CNc2oc(-c3ccccc3)nc2C#N)cc1	27	0.7	-1.8	0.2	84*
CCCCN1CC[C@H]2C=CC[C@@H](C(=O)Nc3nccs3)[C@H]2C1=O	·	·	0.83	·	·
Cc1ccc(CSc2nnc(CS(=O)Cc3ccc(Cl)cc3Cl)n2C)cc1 (stereo not drawn)	-10	1.1	-3.1	0.5	54*
COc1cc(Cl)c(S(=O)(=O)N2CCOCC2)cc1Cl	29	0.7	-0.16	2.7*	-170
Cc1nnc(C)n1/N=C/c1cc(Br)cc(Br)c1O	-8	1.1	-9.6*	0.9	6
CCOc1ccc(NC(=O)c2cc3c(=O)n(C)c4ccccc4c3n2C)cc1	32	0.7	0.4	0.2	84*
Cc1ccc(OCCSc2nnc(-c3cccs3)n2C)cc1	·	·	-0.38	·	·
CCOC(=O)c1c(C)[nH]c(C)c1C(=O)CN1C(=O)NC2(CCC(C)CC2)C1=O (stereo not drawn)	50	0.5	-0.094	1.4	-39
CC(C)c1cc(-c2n[nH]c(=S)n2Cc2ccccc2)cs1	7	0.9	-1.8	0.6	40
SMILES	CYP2C19 inhib	CYP2C19 activ	Cav32 inh	CYP2C9 act	CYP2C9 inh
O=C(O)CSc1cccc2cccc(C(=O)O)c12	4	1	-0.0075	1	3
Cc1ccc(S(=O)(=O)N2c3cc(C)ccc3OCC2C(C)(C)C)cc1 (stereo not drawn)	4	1	-2.9	0.5	50*
COc1ccc(C(=O)NC2CCCCC2)cc1S(=O)(=O)N1CCCC1	31	0.7	0.39	0.5	53*
CCOc1ccc(/C=N/NC(=O)c2ccc(Cn3cc([N+](=O)[O-])cn3)o2)cc1	6	0.9	-0.29	0.4	59*
O=c1cc(N2CCN(Cc3ccccc3)CC2)[nH]c(=O)n1Cc1ccc(F)cc1	-3	1	-1.4	0.8	16
O=c1c2cc(-c3ccccc3)sc2ncn1/N=C/c1ccco1	7	0.9	-1.8	0.8	17
COc1ccc(C2(O)CC3CCC(C2)N3c2nc(C)cc(C)c2C#N)cc1 (stereo not drawn)	41	0.6	0.18	0.4	59*
CC1CCCCN1C(=O)CSc1nc2cc3c(cc2c(=O)n1Cc1ccc2c(c1)OCO2)OCO3 (stereo not drawn)	49	0.5	-1.2	0.5	52*
O=C(c1cnc2sccn2c1=O)N(Cc1ccccc1)c1ccccn1	-2	1	-0.23	0.5	50*
COC(=O)CN1C(=O)S/C(=C/c2cc(C)n(C)c2C)C1=O	23	0.8	-0.042	0.5	51*
COC(=O)c1c(-c2cccnc2)csc1NC(=O)c1cc(C)on1	19	0.8	-0.97	0.7	28
CC(=O)N1CCc2cc(S(=O)(=O)NCCCN3CCN(Cc4ccccc4)CC3)ccc21	52*	0.5	·	0.5	50
O=C(C1Cc2ccccc2CN1S(=O)(=O)c1cccs1)N1CCCCCC1 (stereo not drawn)	82*	0.2	-2.2	0.5	47
CC(=O)O[C@]1(C(C)=O)CC[C@H]2[C@@H]3C=C(Cl)C4=CC(=O)[C@@H]5C[C@@H]5[C@]4(C)[C@H]3CC[C@@]21C	·	·	-0.14	·	·
CCCCN(CC)CCCNC(=O)Cn1nc(Cc2ccncc2)c2ccccc2c1=O	11	0.9	0.81	0.7	34
CCOC(=O)c1cnc2c(c(C)nn2C)c1Oc1ccc(Cl)cc1	31	0.7	-6.7*	0.6	40
O=C1CCCC2=C1C(c1ccccc1O)C1=C(CCCC1=O)O2	8	0.9	0.55	0.9	12
COc1cccc(C(C(=O)NCc2ccco2)N(C(=O)Cn2nnc3ccccc32)C2CC2)c1OC (stereo not drawn)	22	0.8	1.6	0.9	7
CCn1c(-c2ccc(F)cc2)cnc1SCC(=O)N1CCCCC1C (stereo not drawn)	63*	0.4	-0.73	0.6	40
N#Cc1nc(-c2ccco2)oc1NCc1ccc(F)cc1	31	0.7	-1.1	0.2	82*
CCc1ccc(-c2nc(CS(=O)CC(=O)NCc3cccnc3)c(C)o2)cc1 (stereo not drawn)	15	0.8	0.57	0.3	70*
Cc1noc(C)c1C(=O)N1CCN(C(=O)c2sc3cc(Cl)ccc3c2Cl)CC1	35	0.6	2.4	0.6	43
CCOc1ccccc1NC(=O)N1CCC(C(=O)c2ccc(F)cc2)CC1	83*	0.2	-0.87	2.5*	-153
O=C(Nc1ccccc1)c1ccc(CN2CCC(Cc3ccccc3)CC2)cc1	·	·	-0.26	·	·
CCOc1ccc(NC(=O)CNc2ccc(C)cc2Cl)cc1	78*	0.2	-3.2	0.7	33
O=C(C1CCN(S(=O)(=O)c2cccc3cccnc23)CC1)N1CCCC1	36	0.6	0.63	2.6*	-163
CC(C)(C)OC(=O)NCCCCC1=CC2=CC(=O)C(C)(OC(=O)c3cnc4ccccc4n3)C(=O)C2=CO1 (stereo not drawn)	·	·	-0.32	·	·
CCCc1nnc(NC(=O)c2c(O)c3cccc4c3n(c2=O)CCC4)s1	12	0.9	-0.76	0.6	36
Cc1cccc(-n2nc3c(c2NC(=O)CCC2CCCCC2)CS(=O)C3)c1C (stereo not drawn)	·	·	-1.3	·	·

High-throughput results (PubChem)
